# Results taken from paper PMC4336329 (PLoS ONE, 2015).
# About 14,000 (4.5%) of roughly 310,000 compounds showed an effect of 50% or more. Effects have a minus sign here. The sample as a whole holds a higher share of strong results than the screen did. Where a SMILES comes first, the peptide text is derived from it. The star is where a group is joined. Boc = CC(C)(C)OC(=O)*
# Target: human ether-à-go-go-related gene (hERG) potassium channel (human, UniProt Q12809)
# Experiment: primary screen, population patch clamp on CHO cells stably expressing hERG; higher = less effect of the substance
# 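Further: peak tail current of the secondary pulse compared with the same well before compound.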
# Sequence of human ether-à-go-go-related gene (hERG) potassium channel (Q12809 whole entry, looked up): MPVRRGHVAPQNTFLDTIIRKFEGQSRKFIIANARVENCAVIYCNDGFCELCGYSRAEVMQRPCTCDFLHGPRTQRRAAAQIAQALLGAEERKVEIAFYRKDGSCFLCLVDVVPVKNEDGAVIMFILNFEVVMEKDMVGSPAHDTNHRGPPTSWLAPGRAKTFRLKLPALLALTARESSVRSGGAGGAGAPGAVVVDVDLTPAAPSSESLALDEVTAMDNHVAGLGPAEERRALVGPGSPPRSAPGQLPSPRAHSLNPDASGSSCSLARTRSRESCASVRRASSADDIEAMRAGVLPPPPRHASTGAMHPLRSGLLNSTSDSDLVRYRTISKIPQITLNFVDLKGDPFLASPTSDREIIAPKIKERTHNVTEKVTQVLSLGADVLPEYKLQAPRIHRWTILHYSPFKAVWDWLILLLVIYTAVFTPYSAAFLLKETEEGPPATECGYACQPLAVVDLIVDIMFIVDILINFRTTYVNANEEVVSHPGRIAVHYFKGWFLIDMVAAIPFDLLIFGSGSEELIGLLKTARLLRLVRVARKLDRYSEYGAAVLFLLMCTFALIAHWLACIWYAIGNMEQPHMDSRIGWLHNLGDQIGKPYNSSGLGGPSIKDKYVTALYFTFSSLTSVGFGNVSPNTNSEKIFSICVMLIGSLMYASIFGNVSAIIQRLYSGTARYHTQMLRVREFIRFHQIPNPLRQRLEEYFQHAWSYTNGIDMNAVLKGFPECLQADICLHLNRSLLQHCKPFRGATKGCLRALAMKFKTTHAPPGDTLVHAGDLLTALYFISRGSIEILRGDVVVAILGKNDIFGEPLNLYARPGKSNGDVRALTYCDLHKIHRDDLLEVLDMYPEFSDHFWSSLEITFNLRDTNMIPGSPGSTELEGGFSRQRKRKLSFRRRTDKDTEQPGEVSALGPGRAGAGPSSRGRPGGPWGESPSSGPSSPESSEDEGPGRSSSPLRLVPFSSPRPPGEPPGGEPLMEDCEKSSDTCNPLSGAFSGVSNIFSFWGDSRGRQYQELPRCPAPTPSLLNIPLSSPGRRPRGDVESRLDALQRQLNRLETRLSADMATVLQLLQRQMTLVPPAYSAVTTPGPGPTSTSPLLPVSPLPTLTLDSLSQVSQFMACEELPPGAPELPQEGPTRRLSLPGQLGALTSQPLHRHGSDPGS
row,Compound,"hERG current change (%, negative = inhibition) at 10uM [%]"
1,N=c1c2c3c(sc2nc2n1CCC2)CCCC3,-28.9
2,CC(C)=CC(=O)OCC(=O)Nc1cc([N+](=O)[O-])ccc1F,0.461
3,CCc1cccc(NC(=O)c2ccc3c(=O)n4c(nc3c2)CCCCC4)c1,-76.6
4,Cl.Fc1ccc(CN2C3=NCCCN3c3ccccc32)cc1,-71.2
5,Cn1cc(P(=O)(N2CCOCC2)N2CCOCC2)cc1P(=S)(N1CCOCC1)N1CCOCC1,16.6
6,Fc1ccc(-c2csc3ncnc(N4CCN(c5ccccc5)CC4)c23)cc1,16.2
7,Cc1cc(=O)n(C)c(=O)n1CCCCCN1CCCC1.O=C(O)C(=O)O,5.16
8,CCCCn1c(SCC(N)=O)nnc1-c1ccco1,15.3
9,O=C(O)C1=CC[C@@H](c2ccc(Cl)cc2)N(S(=O)(=O)c2ccc(Cl)cc2)[C@H]1c1ccc(F)cc1,4.97
10,COc1cc2nc(N3CCN(C(=O)c4ccco4)CC3)nc(N)c2cc1OC.Cl,-35.9
11,CC(C)N(C(=O)Cn1cnc2cc([N+](=O)[O-])ccc2c1=O)C(C)C,7.76
12,Cc1c(C(=O)NC(C)CCc2ccccc2)cccc1[N+](=O)[O-] (stereo not drawn),-18.2
13,O=C(Nc1ccc(C(=O)N2CCN(c3ccccn3)CC2)cc1)c1ccc(Br)o1,-66.7
14,CCN(CC)C(=O)C1CCN(Cc2ccc(OCc3ccccc3)cc2)CC1.O=C(O)C(=O)O,-48.7
15,CN(C)c1ccc(C2Nc3ccccc3C(=O)N2NS(C)(=O)=O)cc1 (stereo not drawn),14.2
16,O=C(c1ccc2c(c1)OCO2)C1CCCN(CC2CCCCC2)C1 (stereo not drawn),-71.8
17,Cc1ccc2c(c1)NC(=O)C(CC(=O)NCCCN1CCCCC1)O2 (stereo not drawn),-0.113
18,Cc1nn(C)c(=O)n1N(C)c1ncc(C(F)(F)F)cc1Cl,23.8
19,Cc1cc(C)c(C#N)c(N2CCN(CCOc3ccc(Cl)cc3)CC2)n1,-33.6
20,CCCCCN(C(=O)CCC(=O)OCC(=O)c1ccc(C(C)CC)cc1)c1c(N)n(CCCC)c(=O)[nH]c1=O (stereo not drawn),8.1
21,Cl.O=C(CCN1CCc2ccccc2CC1)c1ccc2c(c1)OCCO2,-60.6
22,COc1ccc(CN2CCC(C(=O)Nc3ccc(Oc4cccnc4)cc3)CC2)c(C)c1C,-36.8

row,Compound,"hERG current change (%, negative = inhibition) at 10uM [%]"
1,N#Cc1c(N)c(C(=O)c2ccc(Cl)cc2)n2c1CCC2,5.5
2,Cc1ccc(S(=O)(=O)N2CCN(C3CCN(Cc4ccccc4)CC3)CC2)cc1.O=C(O)C(=O)O,-76.6
3,Cc1sc(NC(=S)NC(=O)c2ccccc2)c(C#N)c1C,0.195
4,CC1CCC2(CC1)NC(=O)N(CC(=O)N(Cc1ccccc1)C(C)(C)C)C2=O (stereo not drawn),10.6
5,Cc1cc(-c2ccccc2)n(-c2cc(N/N=C/c3ccccc3O)ncn2)n1,-10.5
6,N#Cc1ccc(NC(=O)CCc2ccc(S(=O)(=O)N3CCOCC3)cc2)cc1,-51.5
7,O=C(CCS(=O)(=O)c1ccc(Br)cc1)N1CCCCCC1,-25.3
8,CCCC1(c2ccccc2)NC(=O)N(CC(=O)N(C)Cc2c(F)cccc2Cl)C1=O (stereo not drawn),-2.69
9,CCOC(=O)c1ccc([N+](=O)[O-])cc1NC(C)=O,3.85
10,COc1ccccc1COn1c(=O)c(-c2ccco2)[n+]([O-])c2ccccc21,5.96
11,CCCCCCc1ccc(N2C[C@H](Cc3ccccc3)[C@@H](CC(=O)NCc3ccc(OC)cc3)C2=O)cc1,-4.42
12,Cc1cc(=O)n2c3ccccc3n(CC(O)CN3CCCCC3)c2c1C#N (stereo not drawn),-53.2
13,CC(C)NC(=S)N/N=C1\CCCc2ccccc21,10.4
14,CCOC(=O)c1ccc(NC(=S)NCc2ccco2)cc1,-11.1
15,Cc1cc(Cn2nnnc2-c2ccncc2)cc(C)c1O,6.54
16,O=C(O)c1ccc(-n2ccnc2)c([N+](=O)[O-])c1,32.1
17,CCOC(=O)N1CCN(S(=O)(=O)c2ccc(C(=O)N(CCN(CC)CC)c3nc4ccc(C)cc4s3)cc2)CC1.Cl,-23.8
18,O=C(c1ccc(OC2CCN(Cc3ccc(C(F)(F)F)cc3)CC2)cc1)N1CCCCC1,-57.2
19,C#Cc1ccc([C@@H]2C=C(C(=O)NC3CC3)O[C@H](OCc3ccc(CO)cc3)C2)cc1,-3.96
20,CSc1ccc2c(c1)C(N1CCN(C)CC1)Cc1ccccc1S2.O=C([O-])/C=C\C(=O)[O-] (stereo not drawn),-65.2
21,CC(C)Cn1nc(C(=O)Nc2cccc(C(=O)NC3CC3)c2)c2ccccc2c1=O,-71.6
22,N=c1c2c3c(sc2ncn1Nc1ccccc1)CCC3,-29.6

row,Compound,"hERG current change (%, negative = inhibition) at 10uM [%]"
1,O=C(Nc1nnc(CCN2CCCCC2)s1)c1cccc(Cl)c1,-10.8
2,CCN1CCN(c2ccc(S(=O)(=O)N3CCCCC3)cc2NC(=O)c2cccc(C)c2[N+](=O)[O-])CC1,-28.8
3,O=C(c1ccc(Cl)cc1)c1ccc(OCC(O)CN2CCCCC2)cc1 (stereo not drawn),-75.1
4,CC1CCN(C(=S)Nc2ccc3nc4n(c(=O)c3c2)CCCCC4)CC1,-55.2
5,COc1cccc(CN2CC=C(c3ccc(F)cc3)CC2)c1,-26.5
6,Cc1cc(N2CCN(C)CC2)nc2ccc(NC(=O)CCC(=O)NCc3ccco3)cc12,7.05
7,Cn1c(-c2ccc(F)cc2)cnc1NCc1ccccc1,-46.7
8,CCc1cccc(CC)c1NC(=O)C1SC(=Nc2ccccc2C)C(c2nc3ccccc3s2)=C1N (stereo not drawn),29.1
9,CCCn1c2ccc(F)cc2c2nnc(SCCN3CCOCC3)nc21,-35.8
10,COc1ccc(OC)c(Nc2c3ccccc3nc3ccccc23)c1,-11
11,CC[C@@H](C)[C@H](NC(=O)OC(C)(C)C)c1nnc(S(=O)(=O)Cc2cc(C)ccc2C)o1,4.09
12,Cc1ccc(NC(=O)Cc2n[nH]c(=O)c3ccccc23)cc1S(=O)(=O)N1CCCCCC1,-51.5
13,O=C(Nc1ccc(Oc2cccnc2)cc1)C1CCN(Cc2cc(Cl)ccc2O)CC1,-45.9
14,CCCN1CCN(CCCNC(=O)c2cc3c(s2)-c2c(C)cccc2OC3)CC1,-85.2
15,CC(C(=O)OCC(=O)c1ccc([N+](=O)[O-])cc1)N1C(=O)C2C3C=CC(C3)C2C1=O (stereo not drawn),-43
16,N/C(Cc1ccc([N+](=O)[O-])cc1)=N\OC(=O)c1ccccc1Br,-57.7
17,COc1cc(C(=O)OCC(=O)Nc2ccc(C)cc2)cc(OC)c1OC,28.7
18,COC(=O)C(Cc1ccccc1)NC(=O)C(CC(C)C)NC(=O)OC(C)(C)C (stereo not drawn) (Boc-Leu-Phe-OMe; configuration not given here),10.7
19,COc1cccc(CN2CCN(Cc3cc4ccccc4o3)CC2CCO)c1 (stereo not drawn),-10.7
20,Cc1ccc(C(=O)Nc2cccc(C(F)(F)F)c2)cc1NC(=O)c1nccnc1N,8.61
21,Cc1cc(C)nc(NC(=O)c2ccc([N+](=O)[O-])c(C)c2)n1,7.43
22,Br.CC(C)(C)C(=O)Cn1c(=N)n(Cc2ccccc2)c2ccccc21,-48.2

row,Compound,"hERG current change (%, negative = inhibition) at 10uM [%]"
1,Cn1c(=O)[nH]c(=O)c2c1nc(SCCN1CCCCC1)n2CCCc1ccccc1,-69
2,COc1ccccc1Nc1nc(NCc2ccco2)c2ccccc2n1.Cl,-20.3
3,Cc1cccc(OC(C)C(=O)Nc2nccs2)c1 (stereo not drawn),8.8
4,COc1cc(C(=O)Nc2ccc(S(=O)(=O)NC(C)C)cc2)cc(OC)c1OC,-2.49
5,CCOc1cccc2cc(C(=O)N3CCc4ccccc43)c(=O)oc12,-2.43
6,O=C(/C=C/c1ccccc1[N+](=O)[O-])N1CCN(c2ccc(F)cc2)CC1,-56.5
7,Cc1cccc(OCC(=O)N(Cc2ccc(C)o2)C2CCS(=O)(=O)C2)c1 (stereo not drawn),-42.6
8,O=C(C1=C[C@H](C2CC2)C[C@H](OCCCCO)O1)N1CCOCC1,21.2
9,NNC(=O)c1ccc(Cl)cc1,2.74
10,O=C(Cc1ccccc1)N1CCN=C1SCc1ccc([N+](=O)[O-])cc1,-55.5
11,CN1CCN(Cc2nc3cc(NC(=O)COc4ccc([N+](=O)[O-])cc4)ccc3n2C)CC1,9.29
12,CN1CCN(c2nc(-c3ccc(Cl)c(Cl)c3)nc3ccccc23)CC1,6.63
13,CCOC(=O)C1(CCc2ccccc2)CCN(Cc2ccc(O)cc2)CC1,-83.4
14,COc1cc2c(cc1NC(=O)C(C)OC(=O)c1ccc(S(=O)(=O)Nc3ccccc3Cl)cc1)oc1ccccc12 (stereo not drawn),21.8
15,Cc1cccc(N(Cc2ccc(Cl)cc2)S(C)(=O)=O)c1,21.1
16,CCOC(=O)CON1C(=O)c2ccccc2C1=O,-5.5
17,COc1cccc(CNC(=O)CCCc2nnc3n(C)c(=O)c4sccc4n23)c1,-22.2
18,CCCc1cc2c(cc1NS(=O)(=O)c1ccc(CCNC(C)=O)cc1)OCO2,-63
19,CC1(C)CC(=O)C(C=NCCN2CCN(C(=O)c3ccc(F)cc3)CC2)=C(O)C1,-21.1
20,O=C(O)c1nn(-c2cccc(Cl)c2)c(=O)cc1O,4.44
21,Cc1ccc(CN(C(=O)c2cccs2)C2CCS(=O)(=O)C2)cc1 (stereo not drawn),-46.5
